In the supplement of paper PMC3334620:
Whole data set: some 33,000 sequences, median “E-score (-0.5 to 0.5)” near -0.015, cut for the highest 2% near 0.3. Shown is part of a subset that was picked to be rich in the highest values.

Target: T1, Abf1 (UniProt P14164)
T1 sequence: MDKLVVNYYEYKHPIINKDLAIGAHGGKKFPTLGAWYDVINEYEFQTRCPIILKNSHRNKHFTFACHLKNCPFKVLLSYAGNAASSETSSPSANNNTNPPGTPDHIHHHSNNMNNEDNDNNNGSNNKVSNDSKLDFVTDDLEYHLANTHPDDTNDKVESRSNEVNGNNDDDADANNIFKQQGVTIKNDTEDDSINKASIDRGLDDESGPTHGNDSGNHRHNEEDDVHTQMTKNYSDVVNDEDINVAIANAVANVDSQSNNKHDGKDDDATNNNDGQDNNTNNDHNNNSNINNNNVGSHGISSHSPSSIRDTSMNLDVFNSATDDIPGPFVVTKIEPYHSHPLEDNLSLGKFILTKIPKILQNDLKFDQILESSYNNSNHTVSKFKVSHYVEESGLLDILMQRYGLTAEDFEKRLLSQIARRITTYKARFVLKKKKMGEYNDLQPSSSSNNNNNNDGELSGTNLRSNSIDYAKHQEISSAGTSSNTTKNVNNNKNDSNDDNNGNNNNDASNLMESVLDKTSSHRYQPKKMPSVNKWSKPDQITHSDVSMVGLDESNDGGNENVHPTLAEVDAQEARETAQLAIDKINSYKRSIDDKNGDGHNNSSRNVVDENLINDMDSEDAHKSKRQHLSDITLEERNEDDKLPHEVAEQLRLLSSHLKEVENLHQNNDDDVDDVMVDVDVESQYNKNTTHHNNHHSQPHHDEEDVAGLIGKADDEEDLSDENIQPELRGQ
Assay: PBM E-score (8-mer binding enrichment) (E-score (-0.5 to 0.5)); higher = stronger / more preferred TF binding
Details: protein concentration: 200 nM; construct: GST-full length
Method: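 Universal 'all 10-mer' protein binding microarrays (Agilent AMADID 015681) probed with GST-tagged S. cerevisiae TFs (full-length or DBD) made by in vitro transcription/translation (PURExpress), about 100-200 nM. Bound TF was detected with fluorescent anti-GST. Each ungapped 8-mer (which stands for itself and its reverse complement) is scored by the PBM enrichment score (E-score), a modified Wilcoxon-Mann-Whitney statistic from -0.5 to +0.5, computed with the Universal PBM Analysis Suite. Scale: above 0.35 generally sequence-specific binding.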

Row | Sequence | PBM E-score
1 | AGTATGAA | 0.135
2 | ACGCACAC | 0.0964
3 | GAATGAAA | -0.0868
4 | TAGTATAA | 0.269
5 | GCATCACC | -0.101
6 | GTAATAAA | 0.313
7 | GTCACTTA | 0.355
8 | GGTCGTGA | 0.195
9 | GACGACAA | 0.347
10 | GGTACGAC | 0.185
11 | GGTACAGA | 0.00644
12 | AGTAAATA | 0.103
13 | GTCTGCAC | -0.061
14 | ATCATTTA | 0.305
15 | ATAAACCA | 0.0453
16 | CACGCCGG | -0.0297
17 | ACATATCC | 0.236
18 | CGTATACG | 0.195
19 | ATTATGCA | -0.114
20 | CACCAATG | 0.0285
21 | CCTGTCAC | 0.149
22 | AGAATCCG | -0.0715
23 | CCGCCGTC | 0.334

Row | Sequence | PBM E-score
24 | ACAGTGAC | 0.259
25 | AAATGGAC | 0.0432
26 | AACGACGA | 0.346
27 | ATCGTATG | 0.302
28 | AGGTCACT | 0.304
29 | GCCGTCAC | 0.0578
30 | ATATCGGC | 0.149
31 | GTGATGTA | 0.399
32 | TCCGTGAA | 0.238
33 | ATACTTGA | -0.0426
34 | CGTATCAC | 0.281
35 | GGTATTTA | 0.0301
36 | GATACGGC | 0.199
37 | CGTCGTAA | 0.392
38 | ACTGATGA | 0.19
39 | ACAGAATC | -0.0766
40 | CGTTGATC | 0.247
41 | ACGATATC | 0.321
42 | GGGGATCA | -0.0388
43 | ACCACGAA | 0.0971
44 | CGGGCGCC | -0.053
45 | CTACACGA | 0.247
46 | GAGTGAGC | 0.033

Row | Sequence | PBM E-score
47 | AATCACCA | 0.24
48 | CATTAGTC | -0.14
49 | AATCACTG | 0.204
50 | TCCGTGCA | 0.312
51 | GAATGTCA | 0.278
52 | CGTTAGTC | 0.00116
53 | GCCGTATA | 0.379
54 | ATATGGTG | 0.0579
55 | GTGTCGGA | 0.0611
56 | AAAGTATA | 0.101
57 | GTCTCAAA | 0.161
58 | CTTTATCA | 0.313
59 | AATGATGG | 0.0838
60 | CCTATTCC | -0.139
61 | ACACCCGT | -0.04
62 | CGTCACGA | 0.336
63 | AAAGGATT | -0.105
64 | ATTGTGGG | -0.127
65 | CTTGTTAA | -0.072
66 | ATTATTTA | 0.254
67 | GTGATACA | 0.311
68 | ATGATCAC | 0.335
69 | ATCACCAC | 0.356

Row | Sequence | PBM E-score
70 | ATGATCAG | 0.269
71 | AAGTGACA | 0.394
72 | CGACATTC | 0.0424
73 | CTACGGAA | 0.139
74 | AAGATAGG | -0.151
75 | GCGTGGAA | -0.105
76 | ACGTATGC | 0.014
77 | GATGGGCC | -0.28
78 | ATTCTGTG | 0.00625
79 | GTAAGCAA | 0.0905
80 | ATGGTGGC | -0.387
81 | TCCCACGA | 0.326
82 | TCTTCTCA | 0.0808
83 | TCAAGAGA | 0.0894
84 | AGGACATG | -0.0301
85 | ACATCATG | 0.24
86 | CGGATAGA | 0.147
87 | AGTGTTTG | -0.0678
88 | CCAGTGAG | -0.251
89 | CTCACCAC | -0.0754
90 | ACGTGCAA | 0.21
91 | AATTGAAG | -0.0559
92 | CGACCTCA | 0.00561

Row | Sequence | PBM E-score
93 | ACACTGGG | -0.134
94 | CCTGATGA | 0.139
95 | ATCACGTC | 0.336
96 | ATGACCTA | 0.235
97 | ATACGAAG | 0.328
98 | CTAGTGAA | -0.202
99 | CATATAAG | 0.0553
100 | ATGAGAAG | 0.117
101 | AACAGTAT | 0.0291
102 | CGGTGACC | 0.0798
103 | GATCCTCA | 0.019
104 | TCACACGA | 0.297
105 | CAAGGAGC | -0.363
106 | CCTAAACA | -0.224
107 | CGATGATC | 0.287
108 | AATGACCA | 0.256
109 | ACTCGTTG | -0.00197
110 | CAACCAGG | -0.288
111 | CTCACTCC | -0.0715
112 | CGTCGTCA | 0.24
113 | AATAAATT | 0.313
